SMILES strings stand for the structures. Active and inactive are the calls of the source.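 Rule for the calls, unless noted: active = compound raises GLP1 secretion from the human gut endocrine cells, with no numeric limit stated; inactive = the rest.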

The nature of one experiment: glucagon-like peptide 1 release enhancers, primary assay, NCI-H716 cell line, NPC library (AID 1117341). Note: reference of the scale not given here. The settings on record: NCI-H716 cells, at 10 µM, hits give high values.
In the case of `CC12CC3CC(C)(C1)CC(N)(C3)C2`, the GLP1 secretion stimulation is 2.8% (inactive).

For the molecule `CC(=O)OCC(CCn1cnc2cnc(N)nc21)COC(C)=O`, the GLP1 secretion stimulation is 0.4% (inactive).

In the case of `S=c1nc[nH]c2nc[nH]c12`, the GLP1 secretion stimulation is -0.7% (inactive).

For `Oc1c(Cl)cc(Cl)c2cccnc12`, the GLP1 secretion stimulation is 5.7% (inactive).

With `CC1=NS(=O)(=O)c2cc(Cl)ccc2N1`, the GLP1 secretion stimulation was 0.6% (inactive).

With `OC(Cn1cncn1)(Cn1cncn1)c1ccc(F)cc1F`, the GLP1 secretion stimulation is 1% (inactive).

Take `NCCc1ccc(O)c(O)c1`: the GLP1 secretion stimulation is -0.9% (inactive).

In the case of `CN=C(NC#N)NCCSCc1nc[nH]c1C`, the GLP1 secretion stimulation was -0.3% (inactive).

Consider `COc1c(N2CCNC(C)C2)c(F)cc2c(=O)c(C(=O)O)cn(C3CC3)c12` (stereo not drawn), for which the GLP1 secretion stimulation is -2.4% (inactive).

As for `CC1COc2c(N3CCN(C)CC3)c(F)cc3c(=O)c(C(=O)O)cn1c23` (stereo not drawn), the GLP1 secretion stimulation is 2.5% (inactive).

With `O=C(C1CCCCC1)N1CC(=O)N2CCc3ccccc3C2C1` (stereo not drawn), the GLP1 secretion stimulation is -2.7% (inactive).

For `CCc1cc(C(N)=S)ccn1`, the GLP1 secretion stimulation was -4% (inactive).

On to `CC1=C(/C=C/C(C)=C/C=C/C(C)=C/C(=O)O)C(C)(C)CCC1`, for which the GLP1 secretion stimulation was 14.4% (inactive).

Turning to `CCCCNc1cc(C(=O)O)cc(S(N)(=O)=O)c1Oc1ccccc1`, the GLP1 secretion stimulation is -2.2% (inactive).

Take `O=c1[nH]cnc2[nH]ncc12`: the GLP1 secretion stimulation was 0.1% (inactive).

As for `O=C1c2c(O)ccc(O)c2C(=O)c2c(NCCNCCO)ccc(NCCNCCO)c21`, the GLP1 secretion stimulation was -17.3% (inactive).

For `O=C(O)c1cc(=O)c2c(OCC(O)COc3cccc4oc(C(=O)O)cc(=O)c34)cccc2o1`, the GLP1 secretion stimulation was -0.5% (inactive).

Take `CC(C)C(=O)Nc1ccc([N+](=O)[O-])c(C(F)(F)F)c1`: the GLP1 secretion stimulation was -0.5% (inactive).

Consider `CC(COc1ccccc1)N(CCCl)Cc1ccccc1` (stereo not drawn), for which the GLP1 secretion stimulation is 3.8% (inactive).

Consider `CCCc1nc2c(C)cc(-c3nc4ccccc4n3C)cc2n1Cc1ccc(-c2ccccc2C(=O)O)cc1`, for which the GLP1 secretion stimulation was 1.1% (inactive).

Turning to `CC(=O)CC(c1ccccc1)c1c(O)c2ccccc2oc1=O` (stereo not drawn), the GLP1 secretion stimulation was 3.5% (inactive).

For `NS(=O)(=O)c1cc2c(cc1Cl)NCNS2(=O)=O`, the GLP1 secretion stimulation was -0.3% (inactive).

With `CS(=O)(=O)OCCCCOS(C)(=O)=O`, the GLP1 secretion stimulation was -1.7% (inactive).

On to `CCOC(=O)C1=C(C)NC(C)=C(C(=O)OC)C1c1cccc([N+](=O)[O-])c1` (stereo not drawn), for which the GLP1 secretion stimulation was -0.6% (inactive).

Consider `COc1ccccc1OCCNCC(O)COc1cccc2[nH]c3ccccc3c12` (stereo not drawn), for which the GLP1 secretion stimulation was 11.2% (inactive).

Take `O=C(O)CCCc1ccccc1`: the GLP1 secretion stimulation was -1.1% (inactive).

With `NNCCc1ccccc1`, the GLP1 secretion stimulation was -0.4% (inactive).

In the case of `CC1Cc2ccccc2N1NC(=O)c1ccc(Cl)c(S(N)(=O)=O)c1` (stereo not drawn), the GLP1 secretion stimulation is 4.6% (inactive).

In the case of `CC(C)Cc1ccc(C(C)C(=O)O)cc1` (stereo not drawn), the GLP1 secretion stimulation is 0.1% (inactive).

As to `N[C@@H]1CONC1=O`, the GLP1 secretion stimulation is -0.7% (inactive).

As for `CCN(Cc1ccncc1)C(=O)C(CO)c1ccccc1` (stereo not drawn), the GLP1 secretion stimulation was 0.1% (inactive).

Consider `CCCc1cc(=O)[nH]c(=S)[nH]1`, for which the GLP1 secretion stimulation was -0.8% (inactive).

As to `O=C(O)c1cccnc1`, the GLP1 secretion stimulation was -5.4% (inactive).

As to `CC(C[N+](C)(C)C)OC(N)=O` (stereo not drawn), the GLP1 secretion stimulation was 0.5% (inactive).

For the molecule `COc1ccc(Cl)cc1C(=O)NCCc1ccc(S(=O)(=O)NC(=O)NC2CCCCC2)cc1`, the GLP1 secretion stimulation is 4.4% (inactive).

Take `N[C@@H](Cc1cc(I)c(Oc2cc(I)c(O)c(I)c2)c(I)c1)C(=O)O`: the GLP1 secretion stimulation was 0.1% (inactive).

With `CC1(C)O[C@@H]2[C@@H](CO[C@@]3(COS(N)(=O)=O)OC(C)(C)O[C@@H]23)O1`, the GLP1 secretion stimulation was -0.1% (inactive).

Turning to `COCCOC(=O)C1=C(C)NC(C)=C(C(=O)OC(C)C)C1c1cccc([N+](=O)[O-])c1` (stereo not drawn), the GLP1 secretion stimulation is -0.1% (inactive).

For the molecule `NNC(=O)c1ccncc1`, the GLP1 secretion stimulation is 0.3% (inactive).

The next experiment is described as follows: HCT116 colon cancer cell growth inhibition, primary screen, CellTiter-Glo luminescence, NPC library (AID 1117342;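 active = compounds that lower survival of HCT116 colon cancer cells in the luminescence readout, no numeric limit stated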). Particulars: at 20 µM (top of the series). (ATP-based viability assays read luminescence as a measure of living cells.)
`CC12CC3CC(C)(C1)CC(N)(C3)C2`: the inhibition of viability was -5.4% (inactive).

With `CC(=O)OCC(CCn1cnc2cnc(N)nc21)COC(C)=O`, the inhibition of viability is -2.1% (inactive).

Take `S=c1nc[nH]c2nc[nH]c12`: the inhibition of viability was 83.2% (active).

With `Oc1c(Cl)cc(Cl)c2cccnc12`, the inhibition of viability was 91.3% (active).

Take `CC1=NS(=O)(=O)c2cc(Cl)ccc2N1`: the inhibition of viability is 26.2% (inactive).

In the case of `OC(Cn1cncn1)(Cn1cncn1)c1ccc(F)cc1F`, the inhibition of viability was 1.7% (inactive).

Regarding `NCCc1ccc(O)c(O)c1`, the inhibition of viability was -9.7% (inactive).

For `CN=C(NC#N)NCCSCc1nc[nH]c1C`, the inhibition of viability is 8.17% (inactive).

Regarding `COc1c(N2CCNC(C)C2)c(F)cc2c(=O)c(C(=O)O)cn(C3CC3)c12` (stereo not drawn), the inhibition of viability is 25.9% (inactive).

As for `CC1COc2c(N3CCN(C)CC3)c(F)cc3c(=O)c(C(=O)O)cn1c23` (stereo not drawn), the inhibition of viability was 0.4% (inactive).

As to `O=C(C1CCCCC1)N1CC(=O)N2CCc3ccccc3C2C1` (stereo not drawn), the inhibition of viability was -11.5% (inactive).

Turning to `CCc1cc(C(N)=S)ccn1`, the inhibition of viability is -7.9% (inactive).

Consider `CC1=C(/C=C/C(C)=C/C=C/C(C)=C/C(=O)O)C(C)(C)CCC1`, for which the inhibition of viability was 102% (active).

In the case of `CCCCNc1cc(C(=O)O)cc(S(N)(=O)=O)c1Oc1ccccc1`, the inhibition of viability is 2.63% (inactive).

For `O=c1[nH]cnc2[nH]ncc12`, the inhibition of viability was 2.7% (inactive).

On to `O=C1c2c(O)ccc(O)c2C(=O)c2c(NCCNCCO)ccc(NCCNCCO)c21`, for which the inhibition of viability is 101% (active).

As to `O=C(O)c1cc(=O)c2c(OCC(O)COc3cccc4oc(C(=O)O)cc(=O)c34)cccc2o1`, the inhibition of viability was 2.4% (inactive).

Take `CC(C)C(=O)Nc1ccc([N+](=O)[O-])c(C(F)(F)F)c1`: the inhibition of viability is 25.5% (inactive).

Turning to `CC(COc1ccccc1)N(CCCl)Cc1ccccc1` (stereo not drawn), the inhibition of viability was -3.6% (inactive).

As to `CCCc1nc2c(C)cc(-c3nc4ccccc4n3C)cc2n1Cc1ccc(-c2ccccc2C(=O)O)cc1`, the inhibition of viability is 42% (inactive).

As for `CC(=O)CC(c1ccccc1)c1c(O)c2ccccc2oc1=O` (stereo not drawn), the inhibition of viability is -17.8% (inactive).

Turning to `NS(=O)(=O)c1cc2c(cc1Cl)NCNS2(=O)=O`, the inhibition of viability is 0.1% (inactive).

With `CS(=O)(=O)OCCCCOS(C)(=O)=O`, the inhibition of viability is -1.23% (inactive).

Turning to `CCOC(=O)C1=C(C)NC(C)=C(C(=O)OC)C1c1cccc([N+](=O)[O-])c1` (stereo not drawn), the inhibition of viability was 75.7% (active).

In the case of `COc1ccccc1OCCNCC(O)COc1cccc2[nH]c3ccccc3c12` (stereo not drawn), the inhibition of viability was 83.7% (active).

With `O=C(O)CCCc1ccccc1`, the inhibition of viability was 0.1% (inactive).

`NNCCc1ccccc1`: the inhibition of viability is 5.1% (inactive).

Turning to `CC1Cc2ccccc2N1NC(=O)c1ccc(Cl)c(S(N)(=O)=O)c1` (stereo not drawn), the inhibition of viability was -2.13% (inactive).

As to `CC(C)Cc1ccc(C(C)C(=O)O)cc1` (stereo not drawn), the inhibition of viability was -7.8% (inactive).

Regarding `N[C@@H]1CONC1=O`, the inhibition of viability is 8.67% (inactive).

Take `CCN(Cc1ccncc1)C(=O)C(CO)c1ccccc1` (stereo not drawn): the inhibition of viability is 14.3% (inactive).

On to `CCCc1cc(=O)[nH]c(=S)[nH]1`, for which the inhibition of viability was -19.2% (inactive).

As to `O=C(O)c1cccnc1`, the inhibition of viability was -15.8% (inactive).

Take `CC(C[N+](C)(C)C)OC(N)=O` (stereo not drawn): the inhibition of viability is -0.4% (inactive).

In the case of `COc1ccc(Cl)cc1C(=O)NCCc1ccc(S(=O)(=O)NC(=O)NC2CCCCC2)cc1`, the inhibition of viability was 20% (inactive).

As to `N[C@@H](Cc1cc(I)c(Oc2cc(I)c(O)c(I)c2)c(I)c1)C(=O)O`, the inhibition of viability is 36.7% (inactive).

As for `CC1(C)O[C@@H]2[C@@H](CO[C@@]3(COS(N)(=O)=O)OC(C)(C)O[C@@H]23)O1`, the inhibition of viability is -8.2% (inactive).

Turning to `COCCOC(=O)C1=C(C)NC(C)=C(C(=O)OC(C)C)C1c1cccc([N+](=O)[O-])c1` (stereo not drawn), the inhibition of viability was 77.9% (active).

For the molecule `NNC(=O)c1ccncc1`, the inhibition of viability was 9.9% (inactive).
